Results published in the supplement of paper PMC10849652.
Targets with a hit are over-represented here; the source holds about 7,900 in all. About 0.6% of all pairs of compound and target were hits.

What was measured:
Assay in all cases: log2 fold change, soluble protein after heating vs DMSO (PISA); higher = thermal stabilisation; K562 cells, 10 uM, 30 min; active = over 0.2 and 3.5 SD of the protein, either way, in both replicates (recomputed)
erlotinib = compound: C#Cc1cccc(Nc2ncnc3cc(OCCOC)c(OCCOC)cc23)c1 [erlotinib]
Procedure, shortened: (§1)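 Soluble protein was defined as the supernatant after 21,000xg for 90 min. It came from K562 cells at 2×10^6 cells/mL given 10 μM compound for 30 min, heated in aliquots for 3 min across 48°C-58°C, pooled, and extracted in PBS with 0.5% NP-40 at 4°C, and was quantified by TMTpro 16plex LC-MS/MS with equalised channel sums. Thermal stability against control samples, from duplicates, is reported as log2 fold change.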

[1] = compound: C/C(=N\NC(=O)C1=CC(=CC=C1)S(=O)(=O)N2CCOCC2)/C3=C(C=CC(=C3)Cl)O
Procedure, shortened: as §1

[2] = compound: C1=CC(=C(C=C1Cl)C2=NC3=NC=CN=C3C(=N2)NC4=CC=NC=C4)F
Procedure, shortened: as §1

[3] = compound: C1=CC(=CC=C1C2=NC3=C(N2)C=C(C=C3)C(=O)N)OC4=CC=C(C=C4)Cl
Procedure, shortened: as §1

[4] = compound: C1=CC2=C(C=CC(=C2)/C=C\3/C(=O)NC(=NCC4=CC=CS4)S3)N=C1
Procedure, shortened: as §1

[5] = compound: C1=CC2=NC=CN=C2C=C1/C=C/3\C(=O)NC(=O)S3
Procedure, shortened: as §1

[6] = compound: C1=CC=C(C=C1)C2=NC(=C(N2)C3=CC=NC=C3)C4=CC(=C(C=C4)Cl)O
Procedure, shortened: as §1

[7] = compound: C1=CC=C2C(=C1)C3=NNC4=CC=CC(=C43)C2=O
Procedure, shortened: as §1

[8] = compound: C1CCN(C1)C(=O)NC2=CC=CC(=C2)NC3=NC=C(C(=N3)NCCC4=CN=CN4)Br
Procedure, shortened: as §1

[9] = compound: C1CN(CCC1(CC2=CC=C(C=C2)Cl)N)C3=NC=NC4=C3C=CN4
Procedure, shortened: as §1

IRAK-1-4 Inhibitor I = compound: C1COCCN1CCN2C3=CC=CC=C3N=C2NC(=O)C4=CC(=CC=C4)[N+](=O)[O-] [IRAK-1-4 Inhibitor I]
Procedure, shortened: as §1

ibrutinib = compound: C=CC(=O)N1CCC[C@@H](n2nc(-c3ccc(Oc4ccccc4)cc3)c3c(N)ncnc32)C1 [ibrutinib]
Procedure, shortened: as §1

[10] = compound: CC(=O)c1cnc2ccc(-c3cc(Cl)c(O)c(Cl)c3)nc2c1N[C@H]1CC[C@H](CN(C)C)CC1
Procedure, shortened: as §1

ralimetinib = compound: CC(C)(C)Cn1c(N)nc2ccc(-c3[nH]c(C(C)(C)C)nc3-c3ccc(F)cc3)nc21 [ralimetinib]
Procedure, shortened: as §1

[11] = compound: CC(C)(O)CC(=O)NCCn1ccc2ncnc(Nc3ccc(Oc4cccc(C(F)(F)F)c4)c(Cl)c3)c21
Procedure, shortened: as §1

[12] = compound: CC(C)C1=C2N=C(C=C(N2N=C1)NCC3=CC=CC=C3)NCCCCCCN
Procedure, shortened: as §1

[13] = compound: CC(C)C[C@@H](C=O)NC(=O)[C@H](CC(C)C)NC(=O)[C@H](CC(C)C)NC(=O)OCc1ccccc1
Procedure, shortened: as §1

pinometostat = compound: CC(C)N(C[C@H]1O[C@@H](n2cnc3c(N)ncnc32)[C@H](O)[C@@H]1O)[C@H]1C[C@@H](CCc2nc3cc(C(C)(C)C)ccc3[nH]2)C1 [pinometostat]
Procedure, shortened: as §1

[14] = compound: CC1=C(C(CC(=O)N1)C2=CC=C(C=C2)C(F)(F)F)C(=O)NC3=C(C=C4C(=C3)C=NN4)F
Procedure, shortened: as §1

[15] = compound: CC1=C(C2=C(C=C1)C(=O)C3=CC=CC=C3N2CCCN)C
Procedure, shortened: as §1

Measured: log2 fold change

AMD1 (UniProt P17707)
Sequence of UniProt P17707 (P17707 whole entry, looked up): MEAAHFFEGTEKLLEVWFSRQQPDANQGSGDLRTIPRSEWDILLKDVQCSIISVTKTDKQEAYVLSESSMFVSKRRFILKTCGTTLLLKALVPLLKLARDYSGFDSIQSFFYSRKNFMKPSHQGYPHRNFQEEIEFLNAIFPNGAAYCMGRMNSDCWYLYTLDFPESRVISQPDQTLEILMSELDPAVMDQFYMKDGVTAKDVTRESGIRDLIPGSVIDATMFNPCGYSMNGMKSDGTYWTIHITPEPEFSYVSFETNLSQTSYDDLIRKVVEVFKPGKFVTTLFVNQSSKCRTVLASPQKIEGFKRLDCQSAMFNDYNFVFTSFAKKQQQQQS
inactive: erlotinib 0.078 | [1] -0.004 | [2] 0.039 | [3] 0.094 | [4] 0.091 | [5] -0.002 | [6] 0.127 | [7] 0.035 | [8] -0.224 | [9] 0.025 | IRAK-1-4 Inhibitor I -0.018 | ibrutinib -0.043 | [10] -0.086 | [11] -0.031 | [12] -0.073 | [13] 0.276 | pinometostat -0.025 | [14] 0.04 | [15] 0.051
active: ralimetinib -0.307

AMFR (UniProt Q9UKV5)
Sequence of UniProt Q9UKV5 (Q9UKV5 whole entry, looked up): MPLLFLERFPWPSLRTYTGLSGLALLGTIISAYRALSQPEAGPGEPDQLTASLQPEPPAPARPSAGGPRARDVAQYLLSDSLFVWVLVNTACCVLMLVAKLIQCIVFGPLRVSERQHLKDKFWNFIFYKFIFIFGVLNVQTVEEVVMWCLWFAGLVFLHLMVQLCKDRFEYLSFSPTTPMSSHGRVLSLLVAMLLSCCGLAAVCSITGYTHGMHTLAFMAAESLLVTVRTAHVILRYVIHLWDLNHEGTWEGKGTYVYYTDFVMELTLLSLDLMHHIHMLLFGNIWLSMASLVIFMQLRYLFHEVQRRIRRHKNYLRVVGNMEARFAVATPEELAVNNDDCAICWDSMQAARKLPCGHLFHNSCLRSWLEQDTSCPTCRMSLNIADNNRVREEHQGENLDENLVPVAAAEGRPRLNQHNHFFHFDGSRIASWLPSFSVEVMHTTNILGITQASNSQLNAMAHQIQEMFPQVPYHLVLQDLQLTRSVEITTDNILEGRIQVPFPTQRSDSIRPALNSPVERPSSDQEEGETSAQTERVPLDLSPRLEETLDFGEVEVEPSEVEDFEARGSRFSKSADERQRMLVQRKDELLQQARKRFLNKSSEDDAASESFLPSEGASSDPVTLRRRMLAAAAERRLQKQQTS
active: [12] -0.375
inactive: erlotinib 0.116 | [1] 0 | [2] -0.022 | [3] -0.062 | [4] -0.046 | [5] 0.058 | [6] 0.026 | [7] -0.062 | [8] 0.002 | [9] -0.009 | IRAK-1-4 Inhibitor I -0.083 | ibrutinib -0.039 | [10] 0.07 | ralimetinib 0.117 | [11] -0.034 | [13] 0.12 | pinometostat 0.077 | [14] -0.011 | [15] 0.019

AGPAT1 (UniProt Q99943)
Sequence of UniProt Q99943 (Q99943 whole entry, looked up): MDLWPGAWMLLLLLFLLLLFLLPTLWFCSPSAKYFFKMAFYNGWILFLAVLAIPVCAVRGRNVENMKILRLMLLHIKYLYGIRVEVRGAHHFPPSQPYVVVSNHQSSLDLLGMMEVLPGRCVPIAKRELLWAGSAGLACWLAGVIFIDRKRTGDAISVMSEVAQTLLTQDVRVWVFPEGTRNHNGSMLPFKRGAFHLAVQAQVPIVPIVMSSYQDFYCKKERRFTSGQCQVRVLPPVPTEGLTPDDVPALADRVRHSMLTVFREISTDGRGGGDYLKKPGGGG
inactive: erlotinib 0.04 | [1] -0.004 | [2] 0.008 | [3] -0.014 | [4] 0.013 | [5] 0.029 | [6] -0.015 | [7] -0.001 | [8] 0.001 | [9] 0.048 | IRAK-1-4 Inhibitor I 0 | ibrutinib -0.083 | [10] -0.051 | ralimetinib 0.012 | [11] -0.109 | [12] 0.06 | [13] -0.005 | pinometostat 0.02 | [14] -0.006 | [15] -0.017

ALDH2 (UniProt P05091)
inactive: erlotinib -0.009 | [1] 0.121 | [2] 0.039 | [3] 0.021 | [4] 0.096 | [5] 0.022 | [6] -0.019 | [7] 0.097 | [8] -0.041 | [9] 0.02 | IRAK-1-4 Inhibitor I 0.005 | ibrutinib 0.002 | [10] -0.005 | ralimetinib -0.086 | [11] -0.037 | [12] 0.018 | [13] -0.032 | pinometostat -0.034 | [14] -0.046 | [15] 0.063

AP2S1 (UniProt P53680)
Sequence of UniProt P53680 (P53680 whole entry, looked up): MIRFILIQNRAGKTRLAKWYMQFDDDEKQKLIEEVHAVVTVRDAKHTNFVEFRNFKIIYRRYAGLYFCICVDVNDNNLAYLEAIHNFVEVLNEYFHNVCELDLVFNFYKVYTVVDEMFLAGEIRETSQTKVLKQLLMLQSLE
inactive: erlotinib -0.1 | [1] 0.148 | [2] -0.056 | [3] -0.018 | [4] 0.052 | [5] 0.013 | [6] -0.011 | [9] -0.003 | IRAK-1-4 Inhibitor I -0.054 | ibrutinib -0.01 | [10] -0.117 | ralimetinib -0.017 | [11] -0.003 | [12] 0.028 | [13] -0.07 | pinometostat 0.038 | [14] -0.009 | [15] 0.091
active: [7] -0.27 | [8] -0.354

ACBD6 (UniProt Q9BR61)
Sequence of UniProt Q9BR61 (Q9BR61 whole entry, looked up): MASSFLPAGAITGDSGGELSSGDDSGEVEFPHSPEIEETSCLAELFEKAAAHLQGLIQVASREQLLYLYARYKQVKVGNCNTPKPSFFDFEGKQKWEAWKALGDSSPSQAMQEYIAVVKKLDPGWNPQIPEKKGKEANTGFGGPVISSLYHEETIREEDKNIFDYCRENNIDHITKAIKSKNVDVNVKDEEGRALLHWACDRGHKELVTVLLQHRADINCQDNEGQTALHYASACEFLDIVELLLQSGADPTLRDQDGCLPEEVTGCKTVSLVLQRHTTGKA
active: [10] 0.477
inactive: erlotinib 0.056 | [1] -0.031 | [2] 0.134 | [3] 0.108 | [4] 0.007 | [5] 0.011 | [6] -0.078 | [7] 0.073 | [8] -0.186 | [9] -0.216 | IRAK-1-4 Inhibitor I -0.072 | ibrutinib 0.009 | ralimetinib -0.169 | [11] -0.068 | [12] 0.173 | [13] 0.159 | pinometostat 0.008 | [14] 0.023 | [15] 0.074

ATP7B (UniProt P35670)
inactive: erlotinib -0.005 | [1] 0.073 | [2] -0.037 | [3] 0.051 | [4] 0.119 | [5] 0.01 | [6] 0.077 | [7] -0.009 | [8] -0.075 | [9] -0.052 | IRAK-1-4 Inhibitor I -0.022 | ibrutinib -0.033 | [10] 0.077 | ralimetinib 0.043 | [11] 0.003 | [12] 0.011 | [13] 0.015 | pinometostat 0.056 | [14] -0.124 | [15] 0.061

ATP12A isoform 2 (UniProt P54707)
Sequence of UniProt P54707 (P54707 whole entry, looked up): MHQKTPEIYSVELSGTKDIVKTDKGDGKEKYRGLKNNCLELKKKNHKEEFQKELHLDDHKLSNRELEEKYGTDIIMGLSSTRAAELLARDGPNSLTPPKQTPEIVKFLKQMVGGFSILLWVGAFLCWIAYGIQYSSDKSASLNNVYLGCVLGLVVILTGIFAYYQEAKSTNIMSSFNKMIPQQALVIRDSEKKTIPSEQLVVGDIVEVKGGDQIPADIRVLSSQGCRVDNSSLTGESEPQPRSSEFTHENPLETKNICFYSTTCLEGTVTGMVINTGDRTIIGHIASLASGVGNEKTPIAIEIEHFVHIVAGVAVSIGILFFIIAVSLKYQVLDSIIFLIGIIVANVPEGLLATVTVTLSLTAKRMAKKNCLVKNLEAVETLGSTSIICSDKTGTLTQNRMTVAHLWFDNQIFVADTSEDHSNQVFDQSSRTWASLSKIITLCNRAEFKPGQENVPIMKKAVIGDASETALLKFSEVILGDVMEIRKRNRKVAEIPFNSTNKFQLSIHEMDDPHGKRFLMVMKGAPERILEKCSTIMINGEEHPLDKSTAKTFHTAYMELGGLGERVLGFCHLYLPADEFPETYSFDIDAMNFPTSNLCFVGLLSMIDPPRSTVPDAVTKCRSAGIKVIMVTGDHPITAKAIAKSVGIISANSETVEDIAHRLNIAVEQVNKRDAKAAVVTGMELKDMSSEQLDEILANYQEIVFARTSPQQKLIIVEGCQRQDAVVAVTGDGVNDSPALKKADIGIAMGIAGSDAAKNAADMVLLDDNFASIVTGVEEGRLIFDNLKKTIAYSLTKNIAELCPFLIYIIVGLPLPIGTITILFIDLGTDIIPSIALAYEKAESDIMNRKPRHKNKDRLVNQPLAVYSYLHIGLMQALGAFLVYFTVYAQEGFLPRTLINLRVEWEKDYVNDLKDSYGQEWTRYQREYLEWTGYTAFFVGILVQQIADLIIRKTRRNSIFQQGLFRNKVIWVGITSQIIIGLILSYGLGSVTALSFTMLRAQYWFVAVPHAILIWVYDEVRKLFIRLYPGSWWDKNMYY
inactive: erlotinib 0.01 | [1] -0.002 | [2] 0.025 | [3] 0.014 | [4] 0.007 | [5] 0.026 | [6] 0.025 | [7] -0.049 | [8] -0.051 | [9] 0.05 | IRAK-1-4 Inhibitor I 0.013 | ibrutinib 0.009 | [10] -0.033 | ralimetinib -0.031 | [11] -0.036 | [12] 0.162 | [13] -0.005 | pinometostat -0.03 | [14] -0.02 | [15] 0.086

ATG9A (UniProt Q7Z3C6)
Sequence of UniProt Q7Z3C6 (Q7Z3C6 whole entry, looked up): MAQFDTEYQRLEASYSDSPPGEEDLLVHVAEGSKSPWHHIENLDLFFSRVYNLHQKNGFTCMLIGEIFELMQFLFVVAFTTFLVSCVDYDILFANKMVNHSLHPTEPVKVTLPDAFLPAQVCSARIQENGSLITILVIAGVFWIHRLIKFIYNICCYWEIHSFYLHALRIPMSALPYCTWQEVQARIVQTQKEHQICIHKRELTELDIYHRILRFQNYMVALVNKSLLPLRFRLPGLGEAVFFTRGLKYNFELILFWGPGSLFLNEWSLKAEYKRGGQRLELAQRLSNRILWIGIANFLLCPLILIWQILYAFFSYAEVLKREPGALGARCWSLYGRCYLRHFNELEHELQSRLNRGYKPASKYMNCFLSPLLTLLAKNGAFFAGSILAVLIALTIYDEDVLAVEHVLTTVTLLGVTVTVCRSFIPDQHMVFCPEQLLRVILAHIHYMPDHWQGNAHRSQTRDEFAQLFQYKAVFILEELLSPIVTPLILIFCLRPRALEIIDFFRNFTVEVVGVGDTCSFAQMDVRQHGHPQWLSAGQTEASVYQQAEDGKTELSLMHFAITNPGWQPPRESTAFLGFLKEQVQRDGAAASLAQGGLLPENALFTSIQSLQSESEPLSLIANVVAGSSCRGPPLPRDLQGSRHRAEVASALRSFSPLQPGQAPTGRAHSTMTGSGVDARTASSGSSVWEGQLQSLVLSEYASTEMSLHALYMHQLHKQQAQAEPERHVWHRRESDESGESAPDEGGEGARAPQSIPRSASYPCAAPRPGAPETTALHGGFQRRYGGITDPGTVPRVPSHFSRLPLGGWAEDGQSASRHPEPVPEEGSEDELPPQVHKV
inactive: erlotinib 0.044 | [1] 0.03 | [2] 0.057 | [3] -0.003 | [4] 0.047 | [5] 0.021 | [6] 0.045 | [7] -0.005 | [8] -0.026 | [9] -0.023 | IRAK-1-4 Inhibitor I 0 | ibrutinib 0.081 | [10] -0.091 | ralimetinib -0.023 | [11] -0.056 | [12] -0.176 | [13] 0.06 | pinometostat 0.015 | [14] -0.003 | [15] 0.038

BLOC1S3 (UniProt Q6QNY0)
Sequence of UniProt Q6QNY0 (Q6QNY0 whole entry, looked up): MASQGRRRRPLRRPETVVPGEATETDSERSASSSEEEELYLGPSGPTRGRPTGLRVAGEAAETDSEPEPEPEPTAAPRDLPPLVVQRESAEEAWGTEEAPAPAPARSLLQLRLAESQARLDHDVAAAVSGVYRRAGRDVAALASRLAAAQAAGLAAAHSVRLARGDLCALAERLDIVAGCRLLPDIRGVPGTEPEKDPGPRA
active: [10] 0.427
inactive: erlotinib 0.027 | [1] -0.009 | [2] 0.04 | [3] -0.003 | [4] 0.093 | [5] 0.012 | [6] 0.031 | [7] -0.052 | [8] -0.032 | [9] 0.052 | IRAK-1-4 Inhibitor I 0.018 | ibrutinib -0.037 | ralimetinib -0.033 | [11] -0.058 | [12] 0.005 | [13] -0.045 | pinometostat -0.041 | [14] -0.01 | [15] 0.076

AK6 (UniProt Q9Y3D8)
Sequence of UniProt Q9Y3D8 (Q9Y3D8 whole entry, looked up): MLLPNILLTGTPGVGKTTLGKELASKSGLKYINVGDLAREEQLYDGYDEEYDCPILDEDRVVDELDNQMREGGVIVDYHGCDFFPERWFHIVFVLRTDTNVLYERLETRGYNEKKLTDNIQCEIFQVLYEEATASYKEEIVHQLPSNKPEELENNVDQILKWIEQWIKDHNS
inactive: erlotinib 0.105 | [1] 0.108 | [2] 0.007 | [3] -0.157 | [4] 0.194 | [5] 0.025 | [6] 0.046 | [7] -0.027 | [8] -0.041 | [9] -0.085 | IRAK-1-4 Inhibitor I -0.051 | ibrutinib -0.014 | [10] -0.132 | ralimetinib 0.067 | [11] -0.175 | [12] -0.309 | [13] 0.039 | pinometostat 0.078 | [14] 0.061 | [15] 0.138

AIFM2 (UniProt Q9BRQ8)
inactive: erlotinib -0.038 | [1] 0.045 | [2] -0.001 | [3] 0.064 | [4] -0.025 | [5] -0.032 | [6] 0.041 | [7] 0.172 | [8] -0.045 | [9] 0.064 | IRAK-1-4 Inhibitor I 0.011 | ibrutinib -0.008 | [10] 0 | ralimetinib -0.005 | [11] 0.189 | [12] 0.161 | [13] -0.061 | pinometostat 0.044 | [14] -0.062 | [15] 0.021

AAMP (UniProt Q13685)
Sequence of UniProt Q13685 (Q13685 whole entry, looked up): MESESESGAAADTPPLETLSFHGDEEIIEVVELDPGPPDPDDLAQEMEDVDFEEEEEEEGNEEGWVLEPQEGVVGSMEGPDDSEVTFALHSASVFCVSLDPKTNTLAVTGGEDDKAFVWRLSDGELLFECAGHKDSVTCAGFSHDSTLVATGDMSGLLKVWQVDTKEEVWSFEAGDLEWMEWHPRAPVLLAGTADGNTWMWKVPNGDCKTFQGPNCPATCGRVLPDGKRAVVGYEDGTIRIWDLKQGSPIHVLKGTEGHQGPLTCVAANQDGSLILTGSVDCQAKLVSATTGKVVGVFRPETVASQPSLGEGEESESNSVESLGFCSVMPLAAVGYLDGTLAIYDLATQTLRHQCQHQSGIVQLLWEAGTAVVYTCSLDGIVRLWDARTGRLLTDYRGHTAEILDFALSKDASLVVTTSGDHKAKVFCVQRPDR
active: [15] 0.225
inactive: erlotinib 0.025 | [1] -0.032 | [2] 0.006 | [3] -0.003 | [4] 0.042 | [5] 0.074 | [6] -0.007 | [7] 0.003 | [8] -0.006 | [9] 0.085 | IRAK-1-4 Inhibitor I 0.007 | ibrutinib 0.023 | [10] 0.064 | ralimetinib 0.031 | [11] 0.04 | [12] -0.051 | [13] -0.02 | pinometostat 0.007 | [14] 0

BST2 (UniProt Q10589)
Sequence of UniProt Q10589 (Q10589 whole entry, looked up): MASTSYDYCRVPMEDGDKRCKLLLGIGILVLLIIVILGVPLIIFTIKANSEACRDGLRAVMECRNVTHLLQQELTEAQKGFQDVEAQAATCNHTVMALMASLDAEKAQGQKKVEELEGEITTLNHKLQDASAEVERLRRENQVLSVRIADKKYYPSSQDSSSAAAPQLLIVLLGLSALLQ
inactive: erlotinib -0.018 | [1] 0.026 | [2] -0.046 | [3] 0 | [4] 0.009 | [5] 0.024 | [6] -0.062 | [7] -0.013 | [8] 0.066 | [9] -0.063 | IRAK-1-4 Inhibitor I -0.004 | ibrutinib 0 | [10] -0.109 | ralimetinib 0.033 | [11] 0.025 | [12] -0.108 | [13] 0.12 | pinometostat -0.006 | [14] 0.026 | [15] 0.017

APOBEC3G (UniProt Q9HC16)
Sequence of UniProt Q9HC16 (Q9HC16 whole entry, looked up): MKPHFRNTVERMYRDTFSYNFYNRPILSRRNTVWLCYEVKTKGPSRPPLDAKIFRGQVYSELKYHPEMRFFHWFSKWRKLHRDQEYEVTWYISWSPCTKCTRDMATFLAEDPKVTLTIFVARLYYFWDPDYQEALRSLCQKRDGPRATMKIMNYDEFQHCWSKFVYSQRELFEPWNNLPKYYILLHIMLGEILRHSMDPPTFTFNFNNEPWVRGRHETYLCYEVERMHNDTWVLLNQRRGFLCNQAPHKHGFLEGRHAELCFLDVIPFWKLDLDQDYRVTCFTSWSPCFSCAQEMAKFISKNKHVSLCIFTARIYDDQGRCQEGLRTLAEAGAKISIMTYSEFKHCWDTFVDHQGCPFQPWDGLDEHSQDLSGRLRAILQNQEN
active: [15] -0.492
inactive: erlotinib -0.087 | [1] 0.027 | [2] -0.124 | [3] 0.047 | [4] -0.005 | [5] 0.056 | [6] -0.056 | [7] 0.109 | [8] 0.181 | [9] -0.362 | IRAK-1-4 Inhibitor I -0.064 | ibrutinib 0.103 | [10] -0.111 | ralimetinib 0.128 | [11] 0.075 | [12] 0.046 | [13] 0.077 | pinometostat 0.11 | [14] -0.09

ARFRP1 (UniProt Q13795)
inactive: erlotinib -0.018 | [1] -0.017 | [2] 0.096 | [3] 0.008 | [4] 0.12 | [5] 0.048 | [6] 0.057 | [7] 0.015 | [8] -0.013 | [9] 0.032 | IRAK-1-4 Inhibitor I -0.083 | ibrutinib 0.031 | [10] 0.02 | ralimetinib 0.004 | [11] -0.041 | [12] -0.028 | [13] -0.073 | pinometostat 0.017 | [14] -0.044 | [15] 0.075
